From PubChem BioAssay (NCATS)
Records with an inconclusive call do not appear. The source made the active and inactive calls. The call rests on the fitted dose curve; in most records, active means well fitted inhibition curve with a large enough effect; inconclusive means small, poorly fitted or top-dose-only effect; inactive means flat fitted curve, though single readings scatter.

Tests used:
[1] = tested on: HaCat; experiment: Cytotoxic Profiling of Annotated Libraries Using Quantitative High-Throughput Screening (AID 1296008); settings: Five cell lines viability, CellTiter-Glo ATP luminescence, 48-72 h; max response: hits give low values; further: potency means the concentration at half of the fitted maximal effect; on max response: on the % scale 0 is the no-effect control and ±100 the full control effect
In short: (§1)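 Cells exposed to compounds for 48 or 72 hr at 37 degrees Celsius. Viability read as ATP-coupled luminescence with CellTiter-Glo after 10 min at room temperature.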

[2] = tested on: KB-3-1; experiment: as above; settings: Five cell lines viability, CellTiter-Glo ATP luminescence, 48-72 h; max response: hits give low values
In short: as §1

[3] = tested on: NIH3T3; experiment: as above; settings: Five cell lines viability, CellTiter-Glo ATP luminescence, 48-72 h; max response: hits give low values
In short: as §1

[4] = tested on: HACAT; experiment: qHTS assay to identify novel small-molecules to repurpose for Merkel cell carcinoma treatment (AID 1296009); settings: MCC and control cell lines, CellTiter-Glo viability, 72 h; at 44.8 µM (top of the series) unless noted
In short: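 Dose-response viability screen; 72 hr exposure at 37 degree celsius; CellTiter-Glo added, 10 min room temperature, luminescence read; RLUs scaled between no-cell and DMSO wells.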
Further: nearly all actives have a fitted effect of over 60% in size.

NC(=O)c1nc(Nc2ccccc2)sc1NC(=O)C1CCCCC1
inactive: max response [1] -27.5% | outcome [2] | max response [3] -18.8%

C=C1C(=O)O[C@@H]2C=C(COC(C)=O)CC/C=C(\CO)CC[C@@H]12
inactive: outcome [1] | max response [2] 7.74% | max response [3] -6.09% | outcome [4]

CCCCOc1ccc(S(=O)(=O)n2c(C)nc3ccccc32)cc1
inactive: max response [1] 3.36% | max response [2] -24.1% | max response [3] -1.64%

C=C1C(=O)O[C@@H]2/C=C(\C)CC/C=C(\C)CC[C@@H]12
inactive: outcome [1] | max response [2] -12.1% | outcome [4]

S=C(c1ccc(-c2ccc(Cl)c(Cl)c2)o1)N1CCCCC1
inactive: outcome [1] | max response [2] 6.89% | max response [3] 2.68% | outcome [4]

Cc1ccc(N2CCN(S(=O)(=O)N3CCCCC3)CC2)c(C)c1
inactive: outcome [1] | max response [2] -2.41% | max response [3] 4.82% | outcome [4]

COc1cc(C(=O)NCC2(N(C)C)CCCC2)cc(OC)c1OCc1ccccc1
inactive: max response [1] 3.73% | max response [2] 3.26% | max response [3] -9.79%

C=C1C(=O)OC2C1CCC1(C)C(O)CCC(=C)C21 (stereo not given)
inactive: outcome [1] | max response [2] 7.7% | max response [3] -19.9% | outcome [4]

COC(=O)c1sccc1S(=O)(=O)Nc1ccc(Nc2ccccc2)cc1OC
inactive: outcome [1] | max response [2] -21.5% | max response [3] 1.31% | outcome [4]

COc1ccc(-n2c(SCCCN3C(=O)c4cccc5cccc(c45)C3=O)nnc2-c2ccncc2)cc1
inactive: outcome [1] | max response [2] -1.97% | max response [3] -2.58% | outcome [4]

C/C=C(\C)[C@@H]1C(C)=C[C@@H]2[C@H]([C@@H]1/C=C/C=C/C(=O)O)[C@@H](C)CC[C@@H]2O
active: Potency [2] 8.05 µM
inactive: outcome [1] | outcome [4]

CC(=O)O[C@@H]1C2=C(O)C(=O)[C@](C)(OC(C)=O)C(=O)C2=CO[C@@]12O[C@@H](C)CC[C@H]2OC(C)=O
inactive: outcome [1] | outcome [2] | max response [3] -10.7% | outcome [4] inactive [at 17.4 µM]

O=C(NCc1cccs1)c1cc2nc(-c3ccco3)cc(C(F)(F)Cl)n2n1
inactive: outcome [1] | max response [2] 3.07% | max response [3] -24.5% | outcome [4]

Cc1ccc(-c2cn3c4c(sc3n2)CCCC4)cc1
inactive: outcome [1] | max response [2] -4.88% | max response [3] -12.5% | outcome [4]

Fc1ccc(-c2cncc(CN3CCN(c4cccc5c4OCCO5)CC3)c2)cc1
inactive: outcome [1] | max response [2] -10.8% | max response [3] -12.4% | outcome [4]

Cc1nc(C#Cc2ccnc(Cl)c2)c(C)n1-c1ccc(OC(F)(F)F)cc1
inactive: outcome [1] | max response [2] -15.3% | max response [3] -27.8% | outcome [4]

C=C1C(=O)OC2C1CCC1(C)C(O)CC=C(C)C21 (stereo not given)
inactive: outcome [1] | max response [2] 0.514% | outcome [3] | outcome [4]

NC(=O)c1ccccc1Nc1ccnc(Nc2cccc(O)c2)n1
active: Potency [1] 5.8 µM | Potency [2] 8.2 µM | Potency [3] 7.31 µM

OC1CCC(Nc2nc(-c3ccccc3)nc3[nH]ccc23)CC1 (stereo not given)
inactive: max response [1] -12.5% | max response [2] 7.97% | max response [3] -18.3%

CC(C)c1ccc(-c2cc(=O)c3ccccc3o2)cc1
inactive: max response [1] -4.45% | max response [2] -3.41% | max response [3] -24.9%

CN(C)CCn1cc(-c2ccc(F)cc2)c(-n2cccc2)n1
inactive: max response [1] 4.28% | max response [2] -2.07% | max response [3] -6.89%

CCOc1ccc(S(=O)(=O)N2CCCCCC2)c2ccccc12
inactive: outcome [1] | max response [2] -18.9% | outcome [3] | outcome [4]

CC(CCC1(O)OC2CC3C4CC=C5C[C@@H](O[C@@H]6O[C@H](CO)[C@@H](O[C@@H]7O[C@@H](C)[C@H](O)[C@@H](O)[C@H]7O)[C@H](O)[C@H]6O[C@@H]6O[C@@H](C)[C@H](O)[C@@H](O)[C@H]6O)CC[C@]5(C)C4CC[C@]3(C)[C@@]2(O)[C@@H]1C)CO[C@@H]1O[C@H](CO)[C@@H](O)[C@H](O)[C@H]1O (stereo not given in full)
inactive: outcome [1] | outcome [2] | max response [3] 4.51% | outcome [4] inactive [at 9.27 µM]

CCCCNc1ncc2c(-c3ccc(S(=O)(=O)N4CCOCC4)cc3)nn(C3CCC(O)CC3)c2n1 (stereo not given)
active: Potency [1] 6.51 µM | Potency [2] 11.6 µM | Potency [3] 7.31 µM

O=C(Nc1cnc(Cl)nc1)c1ccc(F)c(F)c1
inactive: outcome [1] | max response [2] 3.36% | max response [3] 1.41% | outcome [4]
